Source: PubChem BioAssay (NCI)
This is part of a sample that, as a whole, favours compounds with a hit. Of some 83,000 tested, about 20% had one in any assay.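 Method: cells in 96-well plates; compound added at one concentration; 48 h incubation; percent growth measured; values under 10 scored active.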 A number with no mark means an inactive call. Calls of active or inactive are those of the source.

Tests used:
Assay in all cases: NCI-60 one-dose screen, 48 h (100 = growth as untreated, 0 = no growth, -100 = all killed)
Conditions in all cases: 10 µM unless noted
[1] = test system: NCI-H23 lung
[2] = test system: NCI-H322M lung
[3] = test system: HOP-62 NSCLC
[4] = test system: NCI-H460 lung
[5] = test system: HOP-92 NSCLC
[6] = test system: NCI-H522 lung
[7] = test system: A549/ATCC NSCLC
[8] = test system: 786-0 renal
[9] = test system: COLO 205 colon
[10] = test system: DU-145 prostate
[11] = test system: K-562 leukemia
[12] = test system: MALME-3M melanoma
[13] = test system: MDA-MB-231 breast
[14] = test system: RXF 393 renal
[15] = test system: SF-268 CNS
[16] = test system: SF-295 CNS
[17] = test system: SF-539 CNS
[18] = test system: UACC-257 melanoma
[19] = test system: M14 melanoma
[20] = test system: HCT-15 colon

Structure (SMILES)	growth [1]	growth [2]	growth [3]	growth [4]	growth [5]	growth [6]	growth [7]	growth [8]	growth [9]	growth [10]	growth [11]	growth [12]	growth [13]	growth [14]	growth [15]	growth [16]	growth [17]	growth [18]	growth [19]	growth [20]
C=C[C@@H]1CCC/C=C/[C@@H]2C[C@H](O)C[C@H]2[C@H](O)/C=C/C(=O)O1	5.64% (active)	38.3%	19.2%	13.5%	25.5%	-24.5% (active)	22.6%	-12.9% (active)	-78.4% (active)	21.1%	11.4%	-12.5% (active)	-47.9% (active)	-5.1% (active)	8.16% (active)	14.6%	30.3%	33.5%	21%	11.6%
COc1cccc(-c2nn(C)c3sc(C(=O)NCCN4CCN(c5ccccc5F)CC4)cc23)c1	91.2%	87.3%	81.4%	57.6%	14.9%	60.9%	74.7%	57.6%	-78.4% (active)	89.4%	-35.5% (active)	-87% (active)	30.8%	41.3%	76.9%	-55.6% (active)	56.4%	-67.3% (active)	-90.1% (active)	29.3%
COc1cc(C2C3=C(COC3=O)N(CCO)c3cc4c(cc32)OCCO4)cc(OC)c1O (centres undefined)	35.8%	51.6%	32.9%	-3.84% (active)	85.3%	-23.4% (active)	52.8%	19.8%	18.2%	-8.77% (active)	12.5%	64.7%	27.7%	-45.7% (active)	46%	2.74% (active)	-31.2% (active)	46.2%	-22.4% (active)	49.4%
O=C(Nc1ccc(Cl)cc1F)c1cc(I)ccc1O	12.1%	17.8%	21.9%	15.7%	-24.6% (active)	-9.32% (active)	17.6%	77.2%	106%	31.9%	14.9%	-1.76% (active)	52.8%	14.8%	17.1%	48.4%	16.4%	21.9%	27.9%	25.4%
Nc1ccn(C2O[C@H](CO)[C@@H](O)[C@H]2O)c(=O)n1 (some centres undefined)	71.8%	114%	65%	59.8%	73.2%	71.2%	46.6%	95.2%	110%	94.4%	74.3%	109%	82.8%	50.1%	86.2%	58.5%	73.1%	90.1%	107%	–
COc1cc2nc(-c3cccc4cccnc34)nc(NC3CCN(Cc4ccccc4)CC3)c2cc1OC	-72.2% (active)	-71.3% (active)	-73.9% (active)	-73.6% (active)	-73.2% (active)	-52.1% (active)	-72.7% (active)	-71.4% (active)	-75.5% (active)	-93.6% (active)	-49.4% (active)	-76.6% (active)	-89.5% (active)	-79.8% (active)	-68.8% (active)	-87.2% (active)	-86.6% (active)	-62.4% (active)	-80% (active)	-80.9% (active)
COc1cc(C(=O)NN=C2c3ccccc3-c3ccccc32)cc(OC)c1OC	62%	54%	36.6%	11.2%	42.4%	15%	43.6%	41.9%	2.88% (active)	49.7%	13.9%	44.4%	49.1%	16.7%	45.1%	-0.172% (active)	4.99% (active)	38.1%	17.6%	27.2%
NCCOc1ncccc1/C=C1\c2ccccc2-c2ccc(F)cc21	-6.99% (active)	48.4%	11.1%	-33.3% (active)	29.8%	37.7%	-51.9% (active)	6.26% (active)	-30.1% (active)	7.83% (active)	3.28% (active)	32.3%	34.7%	25.2%	23.2%	2.01% (active)	11.5%	67.6%	25.2%	3.22% (active)
